# According to PMC7862700, “An all-to-all approach to the identification of sequence-specific readers for epigenetic DNA modifications on cytosine”:
# Key:
# Assay in all cases: DAPPL (digital affinity profiling via proximity ligation, sequencing); 10 mM Tris-HCl pH 7.5, 50 mM NaCl, 1 mM DTT, 4% glycerol, room temperature, 30 min; GST-TFs on glutathione beads, 16-mer random dsDNA library, 0.1% formaldehyde crosslink after washing; high values mean tight binding
# [1] = molecular target: T1, FEV (Homo sapiens, UniProt Q99581 1-238); conditions: protein: recombinant; tags: N-terminal GST; dsDNA, one strand shown
# T1 sequence: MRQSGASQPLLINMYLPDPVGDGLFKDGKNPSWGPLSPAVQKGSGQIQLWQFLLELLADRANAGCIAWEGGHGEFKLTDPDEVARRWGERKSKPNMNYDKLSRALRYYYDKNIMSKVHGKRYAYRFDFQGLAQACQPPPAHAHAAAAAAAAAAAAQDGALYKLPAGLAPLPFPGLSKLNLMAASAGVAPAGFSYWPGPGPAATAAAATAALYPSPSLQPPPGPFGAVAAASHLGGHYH
# Summary of the method: (§1)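 Pools of DNA-barcoded human transcription factors, expressed in yeast as GST fusions on glutathione beads and combined with a tag-only sample, were incubated with 200 nmole of a 16-mer random double-stranded DNA library. Incubation took 30 min at room temperature in Tris/NaCl/DTT/glycerol buffer and was followed by washing, 0.1% formaldehyde crosslinking, proximity ligation (BsaI/T4 ligase, 1 h, 37 °C), PCR amplification and sequencing on an Illumina NextSeq500. Binding signal is the ratio of a hexamer's read frequency for a factor to its frequency for the tag-only sample.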
# [2] = molecular target: ETV5 (Homo sapiens, UniProt P41161 1-510); conditions: protein: recombinant; tags: N-terminal GST; dsDNA, one strand shown
# ETV5, sequence (P41161 whole entry): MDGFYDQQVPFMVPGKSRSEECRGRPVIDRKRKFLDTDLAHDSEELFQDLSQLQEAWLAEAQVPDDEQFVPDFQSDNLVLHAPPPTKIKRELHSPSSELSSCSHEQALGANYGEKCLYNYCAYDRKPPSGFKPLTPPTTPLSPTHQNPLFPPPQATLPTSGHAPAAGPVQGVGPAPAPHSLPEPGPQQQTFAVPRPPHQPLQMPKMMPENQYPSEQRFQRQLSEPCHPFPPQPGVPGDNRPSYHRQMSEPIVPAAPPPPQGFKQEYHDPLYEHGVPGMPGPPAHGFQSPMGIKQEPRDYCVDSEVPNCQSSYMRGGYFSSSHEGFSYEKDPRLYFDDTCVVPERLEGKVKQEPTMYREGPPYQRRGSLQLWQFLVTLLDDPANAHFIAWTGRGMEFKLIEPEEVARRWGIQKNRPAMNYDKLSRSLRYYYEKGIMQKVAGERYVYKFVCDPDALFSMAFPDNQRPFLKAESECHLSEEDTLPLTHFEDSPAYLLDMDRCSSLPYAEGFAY
# Summary of the method: as §1
# [3] = molecular target: HSF1 (Homo sapiens, UniProt Q00613 1-529); conditions: protein: recombinant; tags: N-terminal GST; chain copies: 3; dsDNA, one strand shown
# HSF1, sequence (Q00613 whole entry): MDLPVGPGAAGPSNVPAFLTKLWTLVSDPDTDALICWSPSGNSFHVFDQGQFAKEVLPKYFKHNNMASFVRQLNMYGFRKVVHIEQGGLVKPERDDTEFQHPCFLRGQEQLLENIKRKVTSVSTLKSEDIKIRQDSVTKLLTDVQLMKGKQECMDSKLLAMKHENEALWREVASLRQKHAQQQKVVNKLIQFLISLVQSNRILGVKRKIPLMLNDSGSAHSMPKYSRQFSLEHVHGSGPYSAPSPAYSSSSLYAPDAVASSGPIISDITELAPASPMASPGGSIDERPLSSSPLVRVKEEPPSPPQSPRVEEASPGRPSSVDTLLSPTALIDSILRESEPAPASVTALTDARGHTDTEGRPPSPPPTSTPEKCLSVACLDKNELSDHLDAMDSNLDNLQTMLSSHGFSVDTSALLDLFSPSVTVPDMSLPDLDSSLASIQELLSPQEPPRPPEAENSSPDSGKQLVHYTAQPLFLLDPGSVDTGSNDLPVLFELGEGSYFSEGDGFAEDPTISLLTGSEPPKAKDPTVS
# Summary of the method: as §1
# [4] = molecular target: T2, SPIC (Homo sapiens, UniProt Q8N5J4 1-248); conditions: protein: recombinant; tags: N-terminal GST; dsDNA, one strand shown
# T2 sequence: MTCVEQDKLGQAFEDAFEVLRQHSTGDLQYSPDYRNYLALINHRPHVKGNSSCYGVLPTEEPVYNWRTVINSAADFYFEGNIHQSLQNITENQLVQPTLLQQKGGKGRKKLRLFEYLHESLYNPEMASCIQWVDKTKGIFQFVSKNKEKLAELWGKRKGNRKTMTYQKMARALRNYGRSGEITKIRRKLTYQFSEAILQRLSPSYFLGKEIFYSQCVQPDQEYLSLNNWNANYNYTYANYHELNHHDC
# Summary of the method: as §1
# [5] = molecular target: ELF4 (Homo sapiens, UniProt Q99607 1-663); conditions: protein: recombinant; tags: N-terminal GST; dsDNA, one strand shown
# ELF4, sequence (Q99607 whole entry): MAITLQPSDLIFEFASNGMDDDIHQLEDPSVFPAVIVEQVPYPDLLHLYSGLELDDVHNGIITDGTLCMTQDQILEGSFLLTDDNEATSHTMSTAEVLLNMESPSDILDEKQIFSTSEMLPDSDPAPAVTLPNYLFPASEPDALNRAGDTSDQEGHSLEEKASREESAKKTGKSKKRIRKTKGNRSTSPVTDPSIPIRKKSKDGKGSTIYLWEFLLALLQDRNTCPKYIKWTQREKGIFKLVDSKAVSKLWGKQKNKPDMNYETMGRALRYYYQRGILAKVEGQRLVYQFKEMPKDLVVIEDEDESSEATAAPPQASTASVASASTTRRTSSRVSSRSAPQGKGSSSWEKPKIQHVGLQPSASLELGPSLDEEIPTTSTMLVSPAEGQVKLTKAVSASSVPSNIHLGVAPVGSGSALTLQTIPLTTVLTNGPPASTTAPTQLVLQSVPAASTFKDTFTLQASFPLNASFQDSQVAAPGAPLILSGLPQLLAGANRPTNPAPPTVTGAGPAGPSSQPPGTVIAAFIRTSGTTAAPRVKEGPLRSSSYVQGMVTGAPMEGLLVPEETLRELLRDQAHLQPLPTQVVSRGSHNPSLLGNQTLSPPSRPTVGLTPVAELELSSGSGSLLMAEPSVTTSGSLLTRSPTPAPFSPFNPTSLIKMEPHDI
# Summary of the method: as §1
# [6] = molecular target: T3, ELK4 (Homo sapiens, UniProt P28324-2 1-405); conditions: protein: recombinant; tags: N-terminal GST; dsDNA, one strand shown
# T3 sequence: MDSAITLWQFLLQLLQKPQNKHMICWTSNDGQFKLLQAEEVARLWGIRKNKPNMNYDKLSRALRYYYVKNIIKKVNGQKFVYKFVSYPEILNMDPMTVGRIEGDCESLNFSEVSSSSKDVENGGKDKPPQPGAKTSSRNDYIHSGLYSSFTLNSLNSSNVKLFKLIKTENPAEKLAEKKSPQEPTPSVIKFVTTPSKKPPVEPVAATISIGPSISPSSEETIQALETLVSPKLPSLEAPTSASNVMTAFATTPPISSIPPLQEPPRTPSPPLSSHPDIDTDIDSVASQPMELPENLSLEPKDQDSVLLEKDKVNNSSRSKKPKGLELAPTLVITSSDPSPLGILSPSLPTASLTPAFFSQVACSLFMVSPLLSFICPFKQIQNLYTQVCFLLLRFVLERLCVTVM
# Summary of the method: as §1
# [7] = molecular target: T4, ETV2 (Homo sapiens, UniProt O00321 1-342); conditions: protein: recombinant; tags: N-terminal GST; dsDNA, one strand shown
# T4 sequence: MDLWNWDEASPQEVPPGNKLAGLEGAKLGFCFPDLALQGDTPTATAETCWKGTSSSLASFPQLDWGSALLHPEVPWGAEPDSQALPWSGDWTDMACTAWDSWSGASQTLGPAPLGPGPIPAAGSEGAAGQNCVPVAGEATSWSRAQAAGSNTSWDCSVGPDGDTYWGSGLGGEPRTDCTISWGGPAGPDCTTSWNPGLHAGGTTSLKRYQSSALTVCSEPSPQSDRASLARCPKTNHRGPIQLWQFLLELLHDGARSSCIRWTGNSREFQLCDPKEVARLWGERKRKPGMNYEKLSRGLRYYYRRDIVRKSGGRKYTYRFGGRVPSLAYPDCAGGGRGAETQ
# Summary of the method: as §1
# [8] = molecular target: T5, ELF3 (Homo sapiens, UniProt P78545 1-371); conditions: protein: recombinant; tags: N-terminal GST; dsDNA, one strand shown
# T5 sequence: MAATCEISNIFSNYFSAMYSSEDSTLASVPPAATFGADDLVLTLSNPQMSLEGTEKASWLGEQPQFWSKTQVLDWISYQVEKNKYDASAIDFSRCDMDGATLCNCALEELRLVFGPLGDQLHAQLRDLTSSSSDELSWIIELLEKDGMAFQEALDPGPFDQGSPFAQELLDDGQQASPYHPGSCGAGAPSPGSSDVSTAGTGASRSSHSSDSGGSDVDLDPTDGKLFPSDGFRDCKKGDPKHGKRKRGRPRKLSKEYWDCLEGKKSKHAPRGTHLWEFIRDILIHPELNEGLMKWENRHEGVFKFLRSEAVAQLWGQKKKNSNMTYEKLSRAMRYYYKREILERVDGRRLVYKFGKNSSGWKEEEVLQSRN
# Summary of the method: as §1
# [9] = molecular target: CRX (Homo sapiens, UniProt O43186 1-299); conditions: protein: recombinant; tags: N-terminal GST; dsDNA, one strand shown
# CRX, sequence (O43186 whole entry): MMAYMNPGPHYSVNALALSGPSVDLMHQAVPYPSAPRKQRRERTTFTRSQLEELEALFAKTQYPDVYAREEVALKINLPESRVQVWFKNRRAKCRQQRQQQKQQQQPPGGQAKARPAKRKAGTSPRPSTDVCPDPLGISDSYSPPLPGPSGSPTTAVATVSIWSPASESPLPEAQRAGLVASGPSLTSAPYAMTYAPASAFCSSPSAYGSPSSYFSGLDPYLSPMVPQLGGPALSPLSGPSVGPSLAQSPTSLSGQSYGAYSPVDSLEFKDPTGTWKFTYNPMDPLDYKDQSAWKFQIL
# Summary of the method: as §1
# [10] = molecular target: ETV1 (Homo sapiens, UniProt P50549 1-477); conditions: protein: recombinant; tags: N-terminal GST; dsDNA, one strand shown
# ETV1, sequence (P50549 whole entry): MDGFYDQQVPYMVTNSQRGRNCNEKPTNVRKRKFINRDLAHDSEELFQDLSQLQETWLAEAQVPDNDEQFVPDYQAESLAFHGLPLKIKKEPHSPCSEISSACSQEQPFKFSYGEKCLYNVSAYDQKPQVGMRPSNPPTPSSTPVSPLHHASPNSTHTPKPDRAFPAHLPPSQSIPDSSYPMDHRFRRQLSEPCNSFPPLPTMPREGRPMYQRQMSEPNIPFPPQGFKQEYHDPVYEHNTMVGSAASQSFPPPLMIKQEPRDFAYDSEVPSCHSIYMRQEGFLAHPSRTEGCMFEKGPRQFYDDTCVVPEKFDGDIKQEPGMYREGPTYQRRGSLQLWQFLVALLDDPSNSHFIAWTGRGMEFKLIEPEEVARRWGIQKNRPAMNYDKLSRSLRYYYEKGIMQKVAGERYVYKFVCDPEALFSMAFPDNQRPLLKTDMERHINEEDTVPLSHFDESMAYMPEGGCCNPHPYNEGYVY
# Summary of the method: as §1
# [11] = molecular target: T6, ERF (Homo sapiens, UniProt P50548 1-548); conditions: protein: recombinant; tags: N-terminal GST; dsDNA, one strand shown
# T6 sequence: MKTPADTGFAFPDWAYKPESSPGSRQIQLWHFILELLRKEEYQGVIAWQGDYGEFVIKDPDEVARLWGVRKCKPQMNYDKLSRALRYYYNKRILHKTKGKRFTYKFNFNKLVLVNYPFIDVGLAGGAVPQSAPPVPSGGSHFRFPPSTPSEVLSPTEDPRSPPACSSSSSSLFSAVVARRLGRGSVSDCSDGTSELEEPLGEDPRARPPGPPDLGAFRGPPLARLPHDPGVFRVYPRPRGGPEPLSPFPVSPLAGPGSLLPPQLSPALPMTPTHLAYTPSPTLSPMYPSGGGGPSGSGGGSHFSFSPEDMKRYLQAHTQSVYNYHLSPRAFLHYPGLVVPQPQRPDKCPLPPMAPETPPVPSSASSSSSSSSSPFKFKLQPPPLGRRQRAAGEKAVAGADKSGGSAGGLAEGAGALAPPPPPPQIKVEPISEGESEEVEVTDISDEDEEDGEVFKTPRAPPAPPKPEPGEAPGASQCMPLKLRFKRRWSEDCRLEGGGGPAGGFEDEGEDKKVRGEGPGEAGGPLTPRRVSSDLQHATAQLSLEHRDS
# Summary of the method: as §1
# [12] = molecular target: T7, ETV3L (Homo sapiens, UniProt Q6ZN32 1-361); conditions: protein: recombinant; tags: N-terminal GST; dsDNA, one strand shown
# T7 sequence: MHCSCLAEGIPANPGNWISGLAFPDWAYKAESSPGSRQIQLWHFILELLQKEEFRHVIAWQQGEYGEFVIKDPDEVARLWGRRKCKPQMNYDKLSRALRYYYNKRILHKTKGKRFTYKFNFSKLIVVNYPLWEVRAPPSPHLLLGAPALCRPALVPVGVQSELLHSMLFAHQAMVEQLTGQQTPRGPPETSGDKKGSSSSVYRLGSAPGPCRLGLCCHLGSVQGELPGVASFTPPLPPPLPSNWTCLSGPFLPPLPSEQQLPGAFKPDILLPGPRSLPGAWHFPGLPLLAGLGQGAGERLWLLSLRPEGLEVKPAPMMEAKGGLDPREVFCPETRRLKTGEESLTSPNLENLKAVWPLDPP
# Summary of the method: as §1
# [13] = molecular target: T8, ETS2 (Homo sapiens, UniProt P15036 1-469); conditions: protein: recombinant; tags: N-terminal GST; dsDNA, one strand shown
# T8 sequence: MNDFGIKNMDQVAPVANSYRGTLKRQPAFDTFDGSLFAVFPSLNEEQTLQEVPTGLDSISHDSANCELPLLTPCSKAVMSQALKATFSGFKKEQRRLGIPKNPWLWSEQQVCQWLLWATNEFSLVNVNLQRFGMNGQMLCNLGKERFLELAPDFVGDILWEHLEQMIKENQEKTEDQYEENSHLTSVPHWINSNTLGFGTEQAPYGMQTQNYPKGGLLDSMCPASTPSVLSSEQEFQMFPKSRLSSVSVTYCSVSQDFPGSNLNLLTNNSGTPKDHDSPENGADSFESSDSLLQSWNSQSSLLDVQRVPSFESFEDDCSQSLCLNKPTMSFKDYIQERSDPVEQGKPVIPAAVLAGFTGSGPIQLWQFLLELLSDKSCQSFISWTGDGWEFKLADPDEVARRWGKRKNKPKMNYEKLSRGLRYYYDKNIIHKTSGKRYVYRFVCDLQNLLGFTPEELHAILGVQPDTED
# Summary of the method: as §1
# [14] = molecular target: T9, SPDEF (Homo sapiens, UniProt O95238 1-335); conditions: protein: recombinant; tags: N-terminal GST; dsDNA, one strand shown
# T9 sequence: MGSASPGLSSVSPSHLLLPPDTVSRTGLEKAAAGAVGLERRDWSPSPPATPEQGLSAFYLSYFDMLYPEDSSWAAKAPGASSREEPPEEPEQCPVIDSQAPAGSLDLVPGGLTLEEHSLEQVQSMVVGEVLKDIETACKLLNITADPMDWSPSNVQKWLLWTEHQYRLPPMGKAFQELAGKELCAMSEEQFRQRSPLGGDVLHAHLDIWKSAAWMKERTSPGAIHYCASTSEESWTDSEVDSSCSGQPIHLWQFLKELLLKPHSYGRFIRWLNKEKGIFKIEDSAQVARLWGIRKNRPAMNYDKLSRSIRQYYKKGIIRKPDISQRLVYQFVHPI
# Summary of the method: as §1
# [15] = molecular target: T10, ETV7 (Homo sapiens, UniProt Q9Y603 1-341); conditions: protein: recombinant; tags: N-terminal GST; dsDNA, one strand shown
# T10 sequence: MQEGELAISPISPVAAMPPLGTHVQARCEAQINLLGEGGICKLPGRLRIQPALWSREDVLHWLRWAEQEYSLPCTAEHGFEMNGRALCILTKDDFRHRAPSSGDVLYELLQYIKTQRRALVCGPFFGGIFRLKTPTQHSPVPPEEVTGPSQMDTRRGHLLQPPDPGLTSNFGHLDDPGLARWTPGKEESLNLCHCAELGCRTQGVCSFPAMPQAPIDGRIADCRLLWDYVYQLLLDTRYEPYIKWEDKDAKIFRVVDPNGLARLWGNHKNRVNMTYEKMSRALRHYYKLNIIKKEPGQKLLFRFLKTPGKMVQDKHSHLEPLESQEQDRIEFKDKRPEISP
# Summary of the method: as §1
# [16] = molecular target: T11, ELF5 (Homo sapiens, UniProt Q9UKW6-2 1-255); conditions: protein: recombinant; tags: N-terminal GST; dsDNA, one strand shown
# T11 sequence: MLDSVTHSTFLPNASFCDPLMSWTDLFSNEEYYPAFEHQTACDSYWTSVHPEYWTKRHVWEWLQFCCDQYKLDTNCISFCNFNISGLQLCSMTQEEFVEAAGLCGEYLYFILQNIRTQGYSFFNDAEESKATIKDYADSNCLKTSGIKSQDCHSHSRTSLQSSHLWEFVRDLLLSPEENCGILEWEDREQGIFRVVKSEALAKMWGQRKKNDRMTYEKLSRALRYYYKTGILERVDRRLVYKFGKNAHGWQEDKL
# Summary of the method: as §1
# [17] = molecular target: T12, ETV3 (Homo sapiens, UniProt P41162-2 1-143); conditions: protein: recombinant; tags: N-terminal GST; dsDNA, one strand shown
# T12 sequence: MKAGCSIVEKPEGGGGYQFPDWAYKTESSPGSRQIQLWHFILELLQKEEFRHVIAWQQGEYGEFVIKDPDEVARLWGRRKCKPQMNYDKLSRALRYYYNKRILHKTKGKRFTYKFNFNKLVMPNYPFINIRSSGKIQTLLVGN
# Summary of the method: as §1
# [18] = molecular target: ETV6 (Homo sapiens, UniProt P41212 1-452); conditions: protein: recombinant; tags: N-terminal GST; dsDNA, one strand shown
# ETV6, sequence (P41212 whole entry): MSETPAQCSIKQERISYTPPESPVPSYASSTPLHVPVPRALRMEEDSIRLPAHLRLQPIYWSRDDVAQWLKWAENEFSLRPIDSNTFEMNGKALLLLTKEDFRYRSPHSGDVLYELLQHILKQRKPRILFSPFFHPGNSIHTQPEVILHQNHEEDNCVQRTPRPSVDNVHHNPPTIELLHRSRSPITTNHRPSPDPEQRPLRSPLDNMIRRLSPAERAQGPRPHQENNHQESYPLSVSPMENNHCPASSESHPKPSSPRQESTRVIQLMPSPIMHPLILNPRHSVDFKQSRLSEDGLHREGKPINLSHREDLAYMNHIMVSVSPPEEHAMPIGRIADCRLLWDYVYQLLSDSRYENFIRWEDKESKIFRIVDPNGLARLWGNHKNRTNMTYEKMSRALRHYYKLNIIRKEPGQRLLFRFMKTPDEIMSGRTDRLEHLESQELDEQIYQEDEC
# Summary of the method: as §1
sequence,measurement,setting,value
TGTTGC,binding signal,[1],"1.25 fold enrichment (6-mer frequency, TF over GST control)"
same,binding signal,[2],"1.35 fold enrichment (6-mer frequency, TF over GST control)"
same,binding signal,[3],"1.02 fold enrichment (6-mer frequency, TF over GST control)"
same,binding signal,[4],"1.17 fold enrichment (6-mer frequency, TF over GST control)"
same,binding signal,[5],"1.34 fold enrichment (6-mer frequency, TF over GST control)"
same,binding signal,[6],"1.37 fold enrichment (6-mer frequency, TF over GST control)"
same,binding signal,[7],"1.15 fold enrichment (6-mer frequency, TF over GST control)"
same,binding signal,[8],"1.28 fold enrichment (6-mer frequency, TF over GST control)"
same,binding signal,[9],"1.08 fold enrichment (6-mer frequency, TF over GST control)"
same,binding signal,[10],"1.4 fold enrichment (6-mer frequency, TF over GST control)"
same,binding signal,[11],"1.46 fold enrichment (6-mer frequency, TF over GST control)"
same,binding signal,[12],"1.37 fold enrichment (6-mer frequency, TF over GST control)"
same,binding signal,[13],"1.3 fold enrichment (6-mer frequency, TF over GST control)"
same,binding signal,[14],"1.33 fold enrichment (6-mer frequency, TF over GST control)"
same,binding signal,[15],"1.27 fold enrichment (6-mer frequency, TF over GST control)"
same,binding signal,[16],"1.3 fold enrichment (6-mer frequency, TF over GST control)"
same,binding signal,[17],"1.56 fold enrichment (6-mer frequency, TF over GST control)"
same,binding signal,[18],"1.33 fold enrichment (6-mer frequency, TF over GST control)"
